Legend:
Test in all cases: PBM binding z-score (relative to random genomic background probes); higher = stronger binding; sequences stand for … in GC…GCGATTGACAGCGTAGAATGAAGG
[1] = test system: FXR:RXRa (NR concentration 270 nM, RXRa partner concentration 90 nM)
Outline: (§1)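 Probes were double-stranded and carried 34-nt variable regions with direct-repeat seeds, single-nucleotide variants, half-site ablations and random human genomic background sequences, printed on custom Agilent 4×180K protein-binding microarrays. Arrays were incubated 1 h with ligand-free nuclear receptor dimers in PBS pH 7.4, 2% milk, 0.02% Triton X-100, 1 mM DTT, 0.2 mg/mL BSA and 0.4 mg/ml salmon testes DNA. Antibodies against each partner (one per run) detected binding, and scanned fluorescence was regression-normalized. Binding z-scores use the random background probes as reference.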

[2] = test system: LXRa:RXRa (NR concentration 270 nM, RXRa partner concentration 90 nM)
Outline: as §1

[3] = test system: LXRa homodimer (NR concentration 270 nM)
Outline: as §1

[4] = test system: LXRb:RXRa (NR concentration 270 nM, RXRa partner concentration 90 nM)
Outline: as §1

[5] = test system: LXRb homodimer (NR concentration 270 nM)
Outline: as §1

[6] = test system: PPARa:RXRa (NR concentration 270 nM, RXRa partner concentration 90 nM)
Outline: as §1

[7] = test system: PPARg:RXRa (NR concentration 180 nM, RXRa partner concentration 90 nM)
Outline: as §1

[8] = test system: PPARg:RXRa 270nM:90nM, anti-RXR (NR concentration 270 nM, RXRa partner concentration 90 nM)
Outline: as §1

[9] = test system: PPARg:RXRa 30nM:10nM, anti-RXR (NR concentration 30 nM, RXRa partner concentration 10 nM)
Outline: as §1

[10] = test system: PPARg:RXRa 90nM:30nM, anti-RXR (NR concentration 90 nM, RXRa partner concentration 30 nM)
Outline: as §1

[11] = test system: PPARg:RXRa DBDmut IVT, anti-RXR (DBD mutation: RXRa K156A/R161A, NR concentration 270 nM, RXRa partner concentration 90 nM)
Outline: as §1

[12] = test system: PPARg:RXRa IVT, anti-PPARg (NR concentration 270 nM, RXRa partner concentration 90 nM)
Outline: as §1

[13] = test system: PPARg DBDmut:RXRa IVT, anti-PPARg (DBD mutation: PPARg1 K132A/R137A, NR concentration 270 nM, RXRa partner concentration 90 nM)
Outline: as §1

[14] = test system: PPARg DBDmut IVT, anti-PPARg (DBD mutation: PPARg1 K132A/R137A, NR concentration 270 nM)
Outline: as §1

[15] = test system: PPARg homodimer (NR concentration 180 nM)
Outline: as §1

[16] = test system: PXR:RXRa (NR concentration 270 nM, RXRa partner concentration 90 nM)
Outline: as §1

[17] = test system: PXR homodimer (NR concentration 270 nM)
Outline: as §1

[18] = test system: RARa:RXR (NR concentration 270 nM, RXRa partner concentration 90 nM)
Outline: as §1

[19] = test system: RARa homodimer (NR concentration 270 nM)
Outline: as §1

[20] = test system: RARb:RXRa (NR concentration 270 nM, RXRa partner concentration 90 nM)
Outline: as §1

Sequence	PBM binding z-score [1]	PBM binding z-score [2]	PBM binding z-score [3]	PBM binding z-score [4]	PBM binding z-score [5]	PBM binding z-score [6]	PBM binding z-score [7]	PBM binding z-score [8]	PBM binding z-score [9]	PBM binding z-score [10]	PBM binding z-score [11]	PBM binding z-score [12]	PBM binding z-score [13]	PBM binding z-score [14]	PBM binding z-score [15]	PBM binding z-score [16]	PBM binding z-score [17]	PBM binding z-score [18]	PBM binding z-score [19]	PBM binding z-score [20]
AGTCAAAGTTCAGGACGAGGTAACGTATAGCACG	4.44	4.03	1.43	1.92	0.317	3.43	4.7	5.09	2.17	4.27	-0.0709	2.03	0.949	0.866	2.09	3.08	1.29	2.97	0.98	4.34
CCTTCTAGGTCAATGGTCAGCTAAAGCAGCTCGC	3.17	2.37	0.146	1.58	0.698	4.34	7.25	6.5	5.76	7.12	7.32	6.6	0.00752	0.699	2.03	0.931	-0.321	1.73	0.51	3.85
ATATGTGGGTTAGCTGGGGTCATTCAGACTAGGC	4.69	5.5	2.93	4.93	2.51	5.09	5.17	4.9	2.27	4.19	6.16	5.6	3.15	2.88	3.21	6.47	6.39	5.9	1.64	2.96
TCAGACAGGTAAAGGTAACTCAGGTACGCAGTCG	1.07	3.02	0.16	1.79	0.229	1.48	1.11	2.56	4.03	3.14	2.37	0.745	0.618	0.192	0.82	0.892	0.37	1.35	0.782	0.904
TCTAGCAGGCCAGAGGGTCACTCCAGAGGTACGG	0.862	0.694	-0.544	0.582	-0.995	1.91	1.19	2.54	1.72	2.31	0.669	0.586	-1.43	-1.75	0.69	1.08	-0.334	1.92	-0.787	1.89
CAAACTAGGTCAGGAGGTCAAAGTCCGCTTCCCG	5.51	5.22	4.23	4.39	1.11	5.91	8.99	7.3	5.95	7.43	7.85	8.07	2.42	1.18	6	5.16	2.29	6.31	1.8	4.92
GTATATAGGTAATACAAGGTGAAAGTCCGATTGT	0.948	2.78	0.975	0.947	0.188	2.78	3.05	2.69	1.39	1.94	5.56	5.62	2.12	2.34	1.29	0.792	0.761	1.95	1.09	0.593
TCTGCTAGGTCAACGATGGTCAGCTTATCTGCTA	3.6	2.98	-0.083	1.77	-0.302	3.38	2.43	3.06	2.06	2.59	4.15	4.27	2.31	1.16	0.812	1.76	-0.682	2.5	-0.672	4.22
CCTACTGGGCCAGAAAGGTCATTGATGCCGATAA	3.9	4.7	3.35	4.16	0.28	4.76	2.59	3.87	1.21	2.91	2.56	3.3	-0.848	-1.13	2.14	4.76	2.21	5.01	1.75	3.73
TCTTGTAGATCAAAGGTGAAGAAAGCCGAAGCCT	0.848	1.05	-0.533	0.994	-0.372	4.04	7.41	7.96	7.36	9.05	2.96	3.53	-0.0532	0.112	0.161	0.885	-0.554	1.86	-0.538	1.49
TCTAGTTGGTCAAAGGTAACACACTCGAAATGCG	1.27	1.4	0.707	1.5	0.561	4	8.12	7.77	6.85	8.85	3.54	3.93	1.52	1.17	2.03	1.34	0.784	1.93	1.72	1.86
CTTACTGGGCCAAGGTCATTGATCAGTCAAAGCA	3.38	3.5	1.27	3.15	0.239	4.7	6.21	5.67	3.67	5.42	6.43	6.49	1.83	1.71	2.67	3.89	1.48	4.38	0.236	3.38
ACAGACAGGTGATGGAGGTAACTCAGGCTATCAT	-0.104	-0.199	-0.062	-0.121	-0.598	0.109	0.789	-0.241	-0.252	-0.291	0.108	0.744	0.159	-0.142	-0.281	-0.304	-0.184	0.033	-0.0178	0.173
ACTAGCAGTCCAAGTTTGGGTCACTCAAACAAAG	0.21	0.226	-0.0309	0.795	-0.524	1.13	-0.105	0.22	-0.155	-0.0965	-0.573	0.678	-0.264	-0.283	-0.0489	0.921	-0.137	1.4	-0.47	1.24
TGAATGAGGTTAAAGATCAGGGAACGTGGCGTCG	3.08	2.42	-0.304	1.71	0.375	4.63	5.54	6.57	4.6	6.57	2.04	3.27	0.612	0.495	1.15	1.99	0.0833	3.37	0.135	1.97
ATCGAAAGGTCGACGTGGTGAGTATACACCGTTT	4.21	3.3	0.0877	2.49	0.332	4.08	2.08	2.66	1.01	1.77	0.406	1.46	0.651	0.527	1.02	2.18	0.102	3.07	0.487	3.66
TCTCGGAGGACTCGAAGGTCAGAGCTTTCCAGAG	0.838	0.984	-0.429	0.814	-1.14	1.46	-0.316	1.24	2	1.38	1.45	0.0197	-0.446	-1.86	0.353	1.04	-0.316	1.48	-1.07	2.17
CCTACTGAGCCACGAAAGGTCATTGATTCAGTGA	3.68	5.05	5.31	4.22	1.09	4.21	1.27	2.77	0.973	1.93	0.983	1.29	-0.156	0.271	3.9	5.33	2.61	5.69	3.37	3.95
CTACCAAGGTGAACAAGGTTGTTGATTACTATTC	0.708	0.561	-0.172	1.36	-0.417	1.53	0.7	0.746	-0.199	0.615	2.39	2.42	-0.144	0.038	0.436	1.04	0.435	0.73	0.287	1.57
AGAATGAGGTTATACGTAGATCAGAGAAGAAAGT	2.4	1.86	0.0397	1.57	0.2	3.2	2.36	2.1	0.792	1.45	3.8	2.41	0.986	0.988	1.35	1.1	0.455	1.51	0.376	1.38
TCGAGTTGGTTAGGGGCATTCAGAATGGCGTCGA	0.222	0.121	-0.233	0.793	-0.112	0.575	-0.307	0.595	0.687	0.343	0.816	-0.123	-0.765	-0.477	0.182	1.14	2.82	0.232	0.104	0.514
CCTAGCAGGCCAAACTGGGTCACTCAAGGCTTGA	0.705	0.962	-0.345	1.07	-0.564	3.05	1.74	2.06	-0.348	0.712	4.11	4.34	-0.371	-1.09	0.924	1.05	-0.482	1.77	-0.26	1.61
CCTACTGGGCCATTCACAGGTCATTGATCATATG	0.864	2.27	4.05	2.21	-0.0927	2.62	1.27	2.04	0.468	1.3	4.38	4.07	0.164	0.233	1.37	2.11	0.599	2.4	0.567	2.03
TATACACGGTCAAAGGCCAGAGTACGAATGTCGA	1.3	3.22	2.75	0.929	1.43	2.04	3.99	4.34	2.65	4.3	0.134	2.39	1.55	1.14	1.12	0.507	0.583	1.13	0.418	2.85
CGTCCAAGGTCATAGGAGGTCAGGGAAGACAGAT	7.91	7.63	5.15	6.25	0.687	6.17	6.03	5.99	2.83	4.83	3.02	4.92	1.73	1.82	5.03	6.9	3.35	6.79	2.46	5.31
TCTGCTAGGTCAACGATGGTCAGGTAATCTGCTA	3.43	2.96	0.163	1.53	-0.249	3.19	2.74	3.06	2.01	2.65	4.42	4.19	0.0564	-0.0875	0.216	1.61	-0.526	2.34	-0.895	3.93
GCTGCTCGGTCAGGTTGGTCAGCTAACGGGTACG	-0.343	-0.331	-0.448	-0.697	-0.583	-0.536	-0.75	-0.709	-0.71	-1.1	-0.244	-0.303	-1.15	-1.51	-0.397	-0.721	-0.841	-0.696	-0.978	1.94
CGAACTAGGTCAGAAAAGGACAGTGAAGGATGAT	1.84	0.723	-0.125	0.338	-0.514	2.87	4.64	4.06	1.43	3	6.88	7.14	2.3	1.47	1.15	1.17	-0.473	1.08	0.026	3.16
AGAATGAGGTTTAGATCAGGGAAACAGAATACAT	0.0195	-0.0666	-0.0558	-0.395	-0.223	-0.306	0.649	0.00462	0.223	0.354	-0.558	-0.176	0.757	0.896	-0.0172	-0.27	-0.0808	-0.0668	0.721	-0.105
